# TRPV1 PAM = potentiators of human vanilloid receptor 1 (TRPV1); TRPV1-expressing cells, Fluo-8 calcium influx, capsaicin EC20 potentiation; 0.02% of 320,000 active; AID 540277; Q8NER1; potentiation, % at 8.33 µM; in the data active = potentiation above about 80%; inconclusive = between about 30% and that limit; note: 0% is about no effect
# Target sequence (Q8NER1 whole entry, looked up): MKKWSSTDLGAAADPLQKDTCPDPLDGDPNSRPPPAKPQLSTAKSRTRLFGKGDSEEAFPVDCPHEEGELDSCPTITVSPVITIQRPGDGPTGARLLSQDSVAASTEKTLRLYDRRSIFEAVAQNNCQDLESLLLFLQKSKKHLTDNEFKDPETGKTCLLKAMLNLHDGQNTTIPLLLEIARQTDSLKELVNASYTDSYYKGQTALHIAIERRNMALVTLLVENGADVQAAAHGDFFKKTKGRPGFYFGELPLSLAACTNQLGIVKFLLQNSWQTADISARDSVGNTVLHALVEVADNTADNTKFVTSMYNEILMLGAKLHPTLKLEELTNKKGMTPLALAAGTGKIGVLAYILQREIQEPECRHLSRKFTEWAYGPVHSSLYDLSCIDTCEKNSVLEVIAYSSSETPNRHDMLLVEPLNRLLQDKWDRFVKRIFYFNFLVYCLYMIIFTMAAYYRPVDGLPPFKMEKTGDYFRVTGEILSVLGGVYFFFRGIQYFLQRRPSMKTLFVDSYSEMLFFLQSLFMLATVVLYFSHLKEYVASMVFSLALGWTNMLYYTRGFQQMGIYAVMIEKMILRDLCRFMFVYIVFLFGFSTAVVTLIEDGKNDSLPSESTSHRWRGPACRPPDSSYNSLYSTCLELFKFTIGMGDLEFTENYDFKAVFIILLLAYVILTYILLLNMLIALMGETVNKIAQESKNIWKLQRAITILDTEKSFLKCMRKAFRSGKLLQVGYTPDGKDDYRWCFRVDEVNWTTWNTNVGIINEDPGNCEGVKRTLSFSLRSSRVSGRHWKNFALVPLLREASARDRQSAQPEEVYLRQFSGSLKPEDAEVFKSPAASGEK
#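 Fluo-8 calcium influx in TRPV1-expressing cells, kinetic read (ex 480/em 520 nm). Compound added and read 3 min for agonist activity, followed by capsaicin at EC20 final and 2 min further read for enhancement.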
# TRPV1 ag = activates the human vanilloid receptor TRPV1; AID 540275; Q8NER1; TRPV1-expressing cells, Fluo-8 calcium influx, agonist mode; activation, % at 8.33 µM; 0.19% of 320,000 active; in the data active = activation above about 80%; inconclusive = between about 30% and that limit; note: 0% is about no effect
#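 Fluo-8 calcium influx in TRPV1-expressing cells, kinetic read (ex 480/em 520 nm). Compound added and read 3 min for agonist activity, followed by capsaicin at EC20 final and 2 min further read for enhancement.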
# TRPML1 inh = inhibitors of human TRPML1 channel | 0.02% of 390,000 active | activity change, negative = inhibition, % (concentration not given with the values) | TRPML1-inducible cells, Ca2+ dye fluorescence, FDSS; active compounds read low; inhibition of EC80 agonist-evoked calcium signal | AID 624415 | Q9GZU1; in the data active = activity change below about -50%; inconclusive = between about -30% and that limit;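 note: stimulus is agonist 54-4 at its EC80 concentration; % is set by controls: 0 for no effect and ±100 for the full control effect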
#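 Tet-induced TRPML1-DL cells loaded with Ca8 no-wash calcium dye were read kinetically on FDSS. Compound addition was followed by EC80 agonist 54-4 (4 uM final); inhibition was read over 110 s.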
# TRHR ag = TRH receptor (human) agonism | P34981 | TRHR cells, calcium flux fluo-8, FDSS agonist mode | activation, % at 2 µM | 0.18% of 360,000 active; in the data active = activation above about 30%; note: 0% is about no effect
#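 TRHR-expressing cells, plated overnight in medium with 10% serum, were loaded with fluo-8 calcium dye at room temperature. After a 10 s baseline, library compound was pin-added and calcium release was recorded kinetically (ex 480/em 530) as agonist response.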
# TRPML1 agonist = human mucolipin-1 channel agonism; Q9GZU1; TRPML1-expressing cells, Ca2+ dye fluorescence, FDSS; activation, % (no concentration beside the values); 0.12% of 410,000 active; AID 624414; in the data active = activation above about 50%; inconclusive = mostly about 30% to 49%; note: 0% is about no effect
#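 TRPML1-DL cells, Tet-induced overnight (~16 h, 37 degrees C), loaded 45-90 min at room temperature with Ca8 no-wash calcium dye plus quencher. FDSS fluorescence: 10 s baseline, compound pin-transfer, 110 s agonist read, then EC80 54-4 (4uM final) and 110 s antagonist read.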
# TRHR enhancer = TRH receptor (human) allosteric enhancement. TRHR cells, fluo-8 calcium fluorescence, EC20 TRH enhancement. AID 493056. enhancement, % at 2 µM. 0.66% of 360,000 active; in the data active = enhancement above about 30%; note: 0% is about no effect
#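 Enhancer read-out: after compound pinning and an initial kinetic agonist-mode read, an EC20 of TRH (10 nM final) was injected and fluo-8 calcium signal (Ex 480/Em 530) followed at 1 s/cycle for 100 cycles in TRHR-expressing cells.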
# Starred values were filed as active, the others as inactive; ? = inconclusive; . = no result given; ! = a repeat was not active. Rows were chosen to be rich in hits. Some 0.96% of all compounds tested hit in one or more screens of this group.
SMILES,TRPV1 PAM,TRPV1 ag,TRPML1 inh,TRHR ag,TRPML1 agonist,TRHR enhancer
C#CCOCCOCCOCCNc1nc(N2CCN(C(=O)[C@H]([C@@H](C)CC)n3cc([C@@H](N)CC(C)C)nn3)CC2)nc(N2CCN(C(=O)[C@H](CCCCN)n3cc([C@@H](N)C(C)CC)nn3)CC2)n1 (stereo not given in full),15,-2,-4,0,0,-8
Cc1cccc(CC(=O)NC2CCN(C)CC2)c1,7,-1,-8,0,0,40*
c1ccc2[nH]c(SCc3cn4cccnc4n3)nc2c1,-2,2,-22,0,0,34*
CC(C)(C)n1ncc2c(=O)n(Cc3ccccc3Cl)cnc21,.,.,-1,.,2,.
COc1cc(CCC(O)CC(=O)CCc2ccccc2)ccc1O (stereo not given),14,84*,.,0,.,3
O=S(=O)(c1ccc(OC(F)(F)F)cc1)N1CCN(c2nc(-c3cccs3)nc3ccccc23)CC1,.,.,.,.,0,.
COc1ccc(S(=O)(=O)N(C)C2CCN(C)CC2)cc1,3,3,5,0,0,1
Cc1ccccc1N(C(=O)c1snc(C(N)=O)c1N)C(C(=O)NCC1CCCO1)c1ccc(F)cc1 (stereo not given),-1,1,-9,-1,-2,40*
Cc1cc(Br)ccc1NC(=O)COC(=O)c1ccccc1OCC(=O)N(C)C,.,.,.,.,-1,.
O=C1NC(=Nc2ccccc2Cl)S/C1=C\c1cc([N+](=O)[O-])ccc1O,21,13,-20,8,9,0
CCOC(=O)N1CCC(Nc2nc(OC)nc(OC)n2)CC1,3,2,-6,0,-1,0
COc1ccc(/C=C/c2ccc3ccccc3n2)c(OC)c1,.,.,.,.,0,.
C=C1C=C(C(F)F)n2ncc(C(=O)Nc3ccc(Br)cc3C(F)(F)F)c2N1,.,.,.,.,-1,.
O=S(=O)(c1ccc(F)cc1F)N1CCCN(c2ccc(C(F)(F)F)cn2)CC1,-17,25,16,1,0,-1
C[n+]1ccc(C(c2c[nH]c3ccccc23)c2cc[n+](C)c3ccccc23)c2ccccc21,.,.,.,.,1,.
S=C(NCCCc1cnc[nH]1)NCCCN(CCc1ccc(Cl)cc1)c1ccc(Br)cn1,.,.,.,.,0,.
COc1cc2c(cc1OC)C(C(=O)Nc1ccccn1)C(c1cccnc1)N(C)C2=O (stereo not given),15,-2,-52*,0,1,2
CCOc1ccc(NC(=S)NC(=O)Cc2ccccc2)cc1,11,87*,-8,1,0,-9
CCOC(=O)C1(CC2CCCCO2)CCN(Cc2cc3ccccc3[nH]2)CC1 (stereo not given),-7,?,2,0,95*,26
CCOc1ccc(-c2nnc(SCC(=O)NC3CCCCC3)nc2-c2ccc(OCC)c(OC)c2)cc1OC,.,.,-18,0,-1,-3
Cc1cccc2cncc(OCc3nnc(SC(F)F)n3C)c12,1,1,-20,0,0,41*
Cc1cc(N(C)C)c(C)cc1/C=C/c1ccnc2ccccc12,.,.,.,.,14,.
CCSc1cc(N2CCCC2)nc(-c2ccc(C)cc2)n1,15,-7,5,-1,1,3
COCC(=O)N(Cc1cc2cc(C)ccc2[nH]c1=O)c1ccc(C)c(C)c1,-18,-2,-5,0,1,31*
O=C(C[N+]1(CCO)CCOCC1)c1cccs1,.,.,.,.,0,.
SMILES,TRPV1 PAM,TRPV1 ag,TRPML1 inh,TRHR ag,TRPML1 agonist,TRHR enhancer
CC(C)C[C@H]1CN=C(Nc2ccccc2)N1CCc1cccc(F)c1,.,.,9,.,80*,.
COC(=O)c1ccc(Cn2nnc3c(=O)[nH]c(C4CCCN(S(=O)(=O)c5ccccc5Cl)C4)nc32)cc1 (stereo not given),-5,0,0,1,-1,30*!
COc1ccc(NC(=O)c2cc(=O)c3ccccc3o2)cn1,-17,1,13,0,0,4
CN(CCc1ccccc1)C(c1cc2ccccc2o1)c1nnnn1C(C)(C)C (stereo not given),.,.,.,.,70*,.
CCCCCCCCCC[n+]1ccc(/C=C/c2c(C)[nH]c3ccccc23)cc1,.,.,.,.,123*,.
COc1cc(N(C)C)c(OC)cc1/C=C1\Cc2ccccc2C1=O,.,.,.,.,78*,.
CCC/C(=N\NC(=O)c1csc(C)c1C)c1cccs1,-8,?,-13,0,1,35*
O=C(Cn1c(SCc2ccccc2F)nc2cccnc21)Nc1ccc(F)c(Cl)c1,.,.,8,1,0,36*
C/C(CC(=O)Nc1ccccc1)=N\NC(=O)COc1ccc(C)cc1Br,11,1,3,0,0,34*
Cc1ccc2c(C(=O)CNc3nccs3)c[nH]c2c1,.,.,.,.,-1,.
c1ccc(CNCc2nnc(-c3cc4ccccc4[nH]3)s2)cc1,.,.,.,1,.,4
CCCCCCCCCCCCCC[N+](C)(C)Cc1ccccc1,.,.,.,.,0,.
CC(=O)NCCNC(=O)c1ccc2c(=O)n(CCc3ccccc3)c(=O)[nH]c2c1,.,.,-11,0,1,6
CN(C)c1ccc(/C=C2\Cc3ccccc3C2=O)cc1,.,.,.,.,25,.
CC(C)c1ccc(NC(=O)c2cc3c([nH]c2=O)CC(C)(C)CC3=O)cc1,.,.,.,.,-1,.
COc1ccnc(Oc2cc(Cl)cc(Cl)c2)c1C#N,2,5,-13,0,1,0
COc1ccc(CC(=O)OCC(=O)NC(=O)NC2CCCCC2)cc1,-6,21,-5,0,5,39*
O=C1c2ccccc2NC(c2ccccc2O)N1Cc1ccco1 (stereo not given),.,.,.,.,-1,.
Cc1c(C)c2c(OCC(=O)NCc3ccncc3)cc3c(c2oc1=O)CCC(C)(C)O3,-19,80*,.,0,.,6
CCn1c2cc(C)sc2c2cnn(Cc3ccccc3F)c(=O)c21,.,.,.,2,.,3
O=C(NCc1ccco1)c1ccc2snnc2c1,-10,9,-3,0,0,32*
COc1ccc(CC(=O)N2CCN(c3cccc(Cl)c3)CC2)cc1OC,-16,98*,-4,0,-1,-6
COc1ccc(C)cc1NC(=O)C1CCCN(S(=O)(=O)c2ccc3[nH]c(=O)ccc3c2)C1 (stereo not given),-1,?,12,-1,-1,47*!
CN(C)c1ccc(/C=C/c2ccnc3c([N+](=O)[O-])cccc23)cc1,.,.,.,.,0,.
CC(=O)Nc1c(C)nn(-c2ccc([N+](=O)[O-])cc2)c1C,-2,2,-11,0,0,37*
CCOC(=O)c1c(C)[nH]sc1=S,9,2,-4,-3,1,33*
